NPYLR7 agonist = agonists of mosquito NPYLR7 receptor, primary screen, cell-based, Aedes aegypti, calcium fluorescence, mosquito biting behavior. Aedes aegypti neuropeptide Y-like receptor 7 (NPYLR7). HEK293T NPYLR7/Galpha15, GCaMP6s calcium fluorescence. activation, % at 10 µM. 270,000 compounds, 0.15% hits. AID 1259423, 2018; in the data active means activation above about 40%
mcGAS lum = cyclic GMP-AMP synthase inhibitors, mouse, primary biochemical chemiluminescence. recombinant cGAS, Kinase-Glo ATP depletion luminescence. inhibition, % at 12.5 µM. 160,000 compounds, 0.15% hits. AID 1259399, 2018
hcGAS inh = Primary biochemical luminescence assay for human cyclic GMP-AMP synthase inhibitors; recombinant h-cGAS, ATP depletion, Kinase-Glo luminescence; 290,000 compounds, 0.081% hits; Q8N884; inhibition, % at 12.5 µM; AID 1259398, 2018
Target sequence (Q8N884 whole entry, looked up): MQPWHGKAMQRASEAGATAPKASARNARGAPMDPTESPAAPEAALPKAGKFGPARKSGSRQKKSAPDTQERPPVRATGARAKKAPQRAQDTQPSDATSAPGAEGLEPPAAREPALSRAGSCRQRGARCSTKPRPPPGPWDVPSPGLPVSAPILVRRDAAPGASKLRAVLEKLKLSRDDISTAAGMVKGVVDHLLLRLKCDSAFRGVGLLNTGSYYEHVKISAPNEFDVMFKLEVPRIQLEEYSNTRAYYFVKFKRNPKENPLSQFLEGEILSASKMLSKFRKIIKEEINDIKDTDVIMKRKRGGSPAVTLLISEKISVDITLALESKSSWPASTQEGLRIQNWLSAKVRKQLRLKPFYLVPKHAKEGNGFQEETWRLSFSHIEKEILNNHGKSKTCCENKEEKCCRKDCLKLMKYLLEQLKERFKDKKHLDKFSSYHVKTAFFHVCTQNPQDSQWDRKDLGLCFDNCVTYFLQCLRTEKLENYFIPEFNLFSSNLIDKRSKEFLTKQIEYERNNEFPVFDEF
Large screens that a line does not name were inactive; ! = not confirmed by another sample. Hits are enriched below; roughly 0.3% of the tested compounds scored in any of these assays. Unless noted, no stated cut-off is given here; in the data, active means inhibition above about 40%; inactive means the rest.

COCCn1c(C)cn2c3c(=O)n(Cc4ccc(Cl)cc4)c(=O)n(C)c3nc12	NPYLR7 agonist 51.8
CC(C)(Oc1ccc(Cl)cc1)C(=O)Nc1c2c(nn1C(C)(C)C)CSC2	none
Cc1cc(O)c(CN2CCCCC2)c2c1C(=O)/C(=C/c1cc3ccccc3o1)O2	NPYLR7 agonist 50
Cc1nc(C)c(C(=O)NCCCn2nc(-c3ccccc3)ccc2=O)s1	none (no result: mcGAS lum)
O=C1/C(=C/c2ccc(-c3cccc(Cl)c3)o2)NC(=S)N1c1ccccc1	none
CCOC(=O)CCCCCC(=O)N1CCN(CCCOC(c2ccc(Cl)cc2)c2ccc(Cl)cc2)CC1	none
COc1ccc(-n2c(C)nnc2SCc2ccc(C(=O)NCc3ccco3)cc2)cc1	none
NC(Cc1ccc(Cl)cc1)C(=O)O (centres undefined)	none
O=c1[nH]c(CCl)nc2c1cnn2Cc1ccccc1	mcGAS lum 53.8
CCCc1nn2c(N)c(C=C3C=C(Cl)C(=O)C(Cl)=C3)c(=O)nc2s1	NPYLR7 agonist 51, mcGAS lum 52
COc1ccc(NC(=O)CCC(=O)N2CCc3ccccc3C2)cn1	none
O=C(CON=C1c2ccccc2-c2ccccc21)N1CCc2ccccc21	none
CC(NS(=O)(=O)c1ccc(F)c(F)c1F)c1ccc2c(c1)OCCO2 (centres undefined)	none
C=C(C)Cn1c(=O)c2c(nc3n2CC(C)CN3c2cccc(OC)c2)n(C)c1=O (centres undefined)	none (no result: mcGAS lum)
FC(F)(F)c1nc2c(Cl)cc(Cl)cc2[nH]1	hcGAS inh 56 (no result: mcGAS lum)
COc1ccc(-c2nnc(C[C@@H]3C[C@@H](C(C)C)[C@H](CNc4ccccn4)C=C3C)o2)cc1	none
Nc1ccc2oc(=O)[nH]c2c1	none
O=C(NCc1cccc(C(F)(F)F)c1)c1csc(CSc2nnc(-c3ccncc3)n2-c2cccc(C(F)(F)F)c2)n1	none
O=c1cc(-c2ccccc2)[nH]n1-c1nc2ccccc2s1	hcGAS inh 55
c1ccc(CNc2nc(NCCc3ccncc3)c3sccc3n2)cc1	NPYLR7 agonist 59 (no result: mcGAS lum)
COC(=O)NC(CC(C)C)C(=O)Nc1ccc(SC)c(F)c1 (centres undefined)	none (no result: mcGAS lum)
CC(Sc1nnc(-c2ccc(F)cc2)o1)c1ccc(F)cc1 (centres undefined)	none (no result: mcGAS lum)
CCCc1[nH]n(-c2ccc(Cl)c(Cl)c2)c(=O)c1/C=C1\NC(=O)N(Cc2ccc(C)cc2)C1=O	NPYLR7 agonist 56
Cc1cccc(C)c1NC(=O)CN1C(=O)c2ccccc2S1(=O)=O	none
COC(=O)/C(C#N)=C/c1c(OC)[nH]c2ccccc12	none (no result: mcGAS lum)
COc1ccccc1-c1cc(C(=O)NCCN2CCCC2)n2nc(-c3ccc(Cl)cc3)cc2n1	mcGAS lum 44!
COc1ccc(C(=O)Nc2cccc(NC(=O)c3ccc(Cl)cc3)c2)cc1[N+](=O)[O-]	none
O=C1c2ccccc2C(=O)C1c1ccnc2ccccc12	NPYLR7 agonist 103
COc1cccc(Oc2cc(C)nc(SCc3ccc(C(C)(C)C)cc3)n2)c1	none
O=C(CSc1nnc2ccccn12)Nc1ccc([N+](=O)[O-])cc1Cl	none (no result: mcGAS lum)
O=C1NC(=S)SC1=Cc1ccc(Cl)cc1	mcGAS lum 54.8
CC1=CC(C)C(C(=O)O)C(C(=O)O)C1 (centres undefined)	NPYLR7 agonist 43
Cc1ccc(C(=O)C(OC(=O)CNC(=O)CNC(=O)Cc2ccccc2)c2ccccc2)cc1 (centres undefined)	none (no result: mcGAS lum)
COc1ccccc1N=c1oc2cc(O)ccc2cc1-c1nc2ccccc2[nH]1	NPYLR7 agonist 81
COC(=O)C(C)Sc1nc2sc3c(c2c(=O)n1Cc1ccccc1)CCC3 (centres undefined)	none (no result: mcGAS lum)
CCC(=O)Nc1ccc(N(C)C)c(CN(C(=O)C(C)(C)C)C2CC2)c1	none
CCc1nc(C)nc(N2CCN(C(=O)C3CC3)CC2)c1Cc1ccc(F)cc1	none (no result: NPYLR7 agonist)
c1cc2c(cc1C1=NNC(=NC3CC3)SC1)OCCCO2	none (no result: mcGAS lum)
COc1ccc(S(=O)(=O)N2CCCN(c3nc(Cc4ccc(C)cc4)nc4onc(-c5cccnc5)c34)CC2)cc1	none
COCCNC(=O)Cn1nc2c(c1NC(=O)C1CC1)CSC2	none
COc1ccc2c(c1)C1OCCC1C(c1ccco1)N2 (centres undefined)	none (no result: mcGAS lum)
COc1cc(C=CC(=O)c2ccc(C#N)cc2)ccc1O	none
CCN1CCN(C(=O)c2cc(-c3ccc(Cl)cc3)n(-c3ccc(C)cc3)c2C)CC1	none
CCCCCNc1cc(C)nc2c(-c3ccccc3)c(C)nn12	none
COc1ccccc1C=C1SC(=S)N(Cc2ccco2)C1=O	none (no result: mcGAS lum)
O=C1N=c2ccccc2=C1c1sc(=O)[nH]c1O	mcGAS lum 63
CCOCCCN1C(=O)C(=Cc2ccccc2O)NC1=S	NPYLR7 agonist 119.6 (no result: mcGAS lum)
CCC1C(=O)NCCN1Cc1nc(-c2ccccc2OC)oc1C (centres undefined)	none
CCCNC(=O)CN1CCN(c2c(C)cnc3ccccc23)CC1	none (no result: mcGAS lum)

Screens: PubChem BioAssay, Fisher Drug Discovery Resource Center
